{"source": "PubChem BioAssay AID624483", "about": "(NMMLSC, 2012)", "note": "About 11,000 (3.1%) of roughly 360,000 compounds were called active. Roughly 2% stayed inconclusive and do not appear here. The entries come from a sample that favours actives as a whole. A number with no mark means an inactive call. No stated cut-off is given here; in the data, active means fluorescence intensity above about 16000; inconclusive means no clear call, values can overlap the other calls; inactive means below that.", "data": [{"experiment": "compound fluorescence in toxin protease inhibitor counterscreen, primary screen, artefact control for toxin protease inhibitor project, biochemical, multiplex microsphere, HTS (AID 624483)", "settings": "compound autofluorescence counterscreen, microsphere flow cytometry; stronger effect = higher value", "values": [{"compound": "C/C(=N/NC(=O)c1ccn(C)n1)c1ccncc1", "fluorescence intensity": 4250}, {"compound": "C=CCn1c2c(c3ccccc31)CCC2", "fluorescence intensity": 6080}, {"compound": "COc1ccc(C(=O)Nc2c(N)nc(SCC(=O)N3CCC(C)CC3)[nH]c2=O)cc1OC", "fluorescence intensity": 4500}, {"compound": "O=C(Nc1ccc2c(c1)CCC2)c1ccc(Br)s1", "fluorescence intensity": 4300}, {"compound": "CC(C)OC(=O)C(C#N)c1nc2ccccc2nc1N1CCN(Cc2ccccc2)CC1", "note": "(centres undefined)", "fluorescence intensity": 2960}, {"compound": "COc1ccc(C2C(C#N)=C(N)Oc3cc(N)ccc32)cc1OC", "note": "(centres undefined)", "fluorescence intensity": "23300 (active)"}, {"compound": "COc1ccc(Cl)cc1NC(=O)CN(C)Cc1ccc(OC)c(OC)c1", "fluorescence intensity": 4460}, {"compound": "COCCOC1CCN(C(=O)c2ccc(OC)c(OC3CCN(C(C)C)CC3)c2)CC1", "fluorescence intensity": 5660}, {"compound": "CNC(=S)NNC(=O)c1cccn(Cc2ccccc2)c1=O", "fluorescence intensity": 4620}, {"compound": "O=[N+]([O-])c1ccc(NCCCN2CCOCC2)c(Cl)c1", "fluorescence intensity": "22800 (active)"}, {"compound": "COc1cccc(CNC(=O)[C@@H]2CCCN2C(=O)[C@@H]2CCCN2C(=O)c2ccccc2)c1", "fluorescence intensity": 6440}, {"compound": "COc1ccc(C(C)(NC(C)=O)c2nc(-c3ccc(S(C)(=O)=O)cc3)cs2)cc1", "note": "(centres undefined)", "fluorescence intensity": 2940}, {"compound": "Cc1ccc(S(=O)(=O)NCCC(c2ccccc2)c2ccccc2)cc1C(=O)O", "fluorescence intensity": 3790}, {"compound": "CCc1ccnc(NS(=O)(=O)c2ccc3c(c2)OCCO3)c1", "fluorescence intensity": 6030}, {"compound": "COc1cc(C2C(C#N)=C(N)Oc3n[nH]c(-c4ccccn4)c32)cc(OC)c1OC", "note": "(centres undefined)", "fluorescence intensity": "22700 (active)"}, {"compound": "COc1nc(Oc2ccc(=O)n(C)n2)nc(N(C)C)n1", "fluorescence intensity": 2790}, {"compound": "CCOC(=O)C1CCN(Cc2ccc(-c3ccccc3)cc2)CC1", "fluorescence intensity": 3660}, {"compound": "COc1ccc(C(NC(=O)C2CCN(CCCc3ccccc3)CC2)c2cccs2)cc1", "note": "(centres undefined)", "fluorescence intensity": 3340}, {"compound": "Cc1cc(N2CCN(Cc3ccc4c(c3)OCO4)CC2)n2ncnc2n1", "fluorescence intensity": "21200 (active)"}, {"compound": "Cc1ccc(-c2noc(CC(c3ccccc3)c3ccccc3)n2)cc1", "fluorescence intensity": 4240}, {"compound": "CN(Cc1cn(Cc2ccc(C(F)(F)F)cc2)nn1)C1CN(Cc2cn(Cc3ccc(C(F)(F)F)cc3)nn2)S(=O)(=O)C1", "note": "(centres undefined)", "fluorescence intensity": 5810}, {"compound": "Cc1ccccc1Cn1c(C)c(C(=O)NCc2cccc(C(F)(F)F)c2)sc1=O", "fluorescence intensity": 5450}, {"compound": "COc1cccc(NC(=O)CSc2nnc(C3CCCCC3)n2N)c1", "fluorescence intensity": 7460}, {"compound": "CC(C)c1ccc(CC(=O)N2CCC2(C)C(=O)NS(=O)(=O)c2ccc(C(C)(C)C)cc2)cc1", "note": "(centres undefined)", "fluorescence intensity": 2850}, {"compound": "CCOC(=O)Cc1csc(NC(=O)CSc2nnc(-c3cccnc3)n2Cc2ccco2)n1", "fluorescence intensity": 4600}, {"compound": "CCCCOc1ccc(-c2nnc(-c3ccco3)o2)cc1", "fluorescence intensity": "21200 (active)"}, {"compound": "COc1cccc(N(CC(=O)N2CCc3ccccc3C2)S(C)(=O)=O)c1", "fluorescence intensity": "22900 (active)"}, {"compound": "O=c1cc(-c2ccccc2)nc(N2CCCCC2)[nH]1", "fluorescence intensity": 6120}, {"compound": "O=S(=O)(NC1CCCCC1N1CCCCC1)c1ccc(Cl)cc1", "note": "(centres undefined)", "fluorescence intensity": 5790}, {"compound": "O=C(NC(=S)Nc1cccc(-c2ccc(CO)o2)c1)c1cccs1", "fluorescence intensity": 4550}, {"compound": "CCc1cc2cc(OC)ccc2nc1SCC(=O)Nc1cc(OC)c(OC)cc1C(=O)O", "fluorescence intensity": 4520}, {"compound": "Cc1noc(C)c1C(=O)OCC(=O)/C=C1\\N(C)c2ccccc2C1(C)C", "fluorescence intensity": "23200 (active)"}, {"compound": "COc1ccc(C(C)(O)c2nc(-c3cc(F)cc(F)c3)cs2)cc1", "note": "(centres undefined)", "fluorescence intensity": 3820}, {"compound": "O=C(NCc1ccco1)C1CCCN(S(=O)(=O)c2ccccc2)C1", "note": "(centres undefined)", "fluorescence intensity": "21200 (active)"}, {"compound": "OC[C@@H]1CN(C2CCCC2)C[C@H](n2cnc3c(NC4CCC4)ncnc32)O1", "fluorescence intensity": 2860}, {"compound": "NCCCCC(C(=O)O)N(C(=O)OCc1ccccc1)C(=O)OCc1ccccc1", "note": "(centres undefined)", "fluorescence intensity": 4320}, {"compound": "CC(=O)Nc1cccc(OCC(=O)/C=C2\\N(C)c3ccccc3C2(C)C)c1", "fluorescence intensity": 3790}, {"compound": "CCOc1cnc(-c2c(-c3ccccc3Cl)noc2C)o1", "fluorescence intensity": 2480}, {"compound": "O=C(NCc1cccnc1)c1ccccc1NC(=O)c1c(F)cccc1F", "fluorescence intensity": 5910}, {"compound": "COc1cccc(-n2c(=S)sc3c(=O)n(-c4ccccc4C)c(SCC(=O)O)nc32)c1", "fluorescence intensity": 3210}, {"compound": "CCOc1ccc(N=Cc2c(O)n(-c3cccc(C)n3)c(=O)c3ccccc23)cc1", "fluorescence intensity": "20300 (active)"}, {"compound": "CN(C(=O)c1c(Cl)cnn1C)C12CC3CC(CC(C3)C1)C2", "fluorescence intensity": 2490}, {"compound": "COc1ccccc1CSc1ncc(-c2ccc([N+](=O)[O-])cc2)[nH]1", "fluorescence intensity": 2560}, {"compound": "O=C(O)C(c1cccs1)C1(O)CCCCC1", "note": "(centres undefined)", "fluorescence intensity": 3860}, {"compound": "COc1cc(CO)c(C2(CO)CCCC2)cc1OC", "fluorescence intensity": 2910}, {"compound": "COc1ccc(CC(=O)Nc2sc(Cc3ccccc3)c(C)c2C(N)=O)cc1", "fluorescence intensity": "22200 (active)"}, {"compound": "CCOc1ccc(-c2nnn(CC(=O)N3CCN(c4ccc(F)cc4)CC3)n2)cc1OCC", "fluorescence intensity": 6120}, {"compound": "CCC(C)N(C)C1CCN(C(=S)Nc2ccc(OC)cc2)CC1", "note": "(centres undefined)", "fluorescence intensity": 4340}, {"compound": "COc1ccccc1C1CC(=O)n2c(nc(-c3ccccc3)c2-c2ccccc2)S1", "note": "(centres undefined)", "fluorescence intensity": 1950}, {"compound": "CC(C)(O)C#Cc1ccc(CNC[C@H]2O[C@@H](n3cnc4c(=O)[nH]c(N)nc43)[C@H](O)[C@@H]2O)s1", "fluorescence intensity": 6310}, {"compound": "CCOc1cccc(-c2nnc(SCC(=O)NC3CC3)n2C)c1", "fluorescence intensity": 5480}, {"compound": "Cc1nc2nc(C)c(CCC(=O)N3CCN(c4ccccc4)CC3)c(C)n2n1", "fluorescence intensity": 8430}, {"compound": "CCCCCCCCN1C(=O)[C@H](CC(=O)NCc2cccc3ccccc23)C[C@@]2(C(=O)OC)CCCCC=C12", "fluorescence intensity": 4630}, {"compound": "CCOC(=O)C1(CCOC)CCN(Cc2ccc(C(=O)OC)cc2)CC1", "fluorescence intensity": 4510}, {"compound": "CCCNC(=O)C1(C)CCCN(C(=O)c2cccc(OC(C)=O)c2C)C1", "note": "(centres undefined)", "fluorescence intensity": 2790}, {"compound": "COc1ccc(NC(=O)NCCN2CCN(c3ccc(C)cc3)CC2)c(Cl)c1", "fluorescence intensity": 3770}, {"compound": "CN[C@H]1C[C@H]2c3cc(Oc4ccccc4C)ccc3CCN2C(=O)[C@H]1[C@H](C)O", "fluorescence intensity": 5280}, {"compound": "CCOC(=O)C1=C(COC(=O)[C@H](C)NS(=O)(=O)c2ccccc2F)NC(=O)NC1C", "note": "(some centres undefined)", "fluorescence intensity": 3650}, {"compound": "COc1ccc(NC(=O)C2(C)Cc3c(-c4ccc(C(N)=O)cc4)ccnc3O2)cc1", "note": "(centres undefined)", "fluorescence intensity": 3540}, {"compound": "Cc1cccc2sc(N(CCCN(C)C)C(=O)CCS(=O)(=O)c3ccccc3)nc12", "fluorescence intensity": "32000 (active)"}, {"compound": "COc1ccc(S(=O)(=O)NC(=O)C2(C)CCN2C(=O)COc2ccc(Cl)cc2)cc1", "note": "(centres undefined)", "fluorescence intensity": 3840}, {"compound": "COC(=O)/C(NC(C)=O)=C(\\C)c1ccc(Cl)cc1", "fluorescence intensity": "17300 (active)"}, {"compound": "CC12CN3CC(C)(CN(C1)C3c1cccs1)C2", "note": "(centres undefined)", "fluorescence intensity": 8490}, {"compound": "O=C(CSc1ccc(/C=N/NC(=O)c2cccc(F)c2)o1)Nc1ccccc1", "fluorescence intensity": 8800}, {"compound": "CC(C)C1Cc2[nH][nH]c(=O)c2C(c2ccc(Cl)cc2)O1", "note": "(centres undefined)", "fluorescence intensity": 5700}, {"compound": "O=C(CNC(=O)c1ccccc1F)c1ccc(Br)cc1", "fluorescence intensity": 4100}, {"compound": "COc1ccc([N+](=O)[O-])cc1N(CC(O)Cn1nnc2ccccc21)S(=O)(=O)c1ccc(C)cc1", "note": "(centres undefined)", "fluorescence intensity": "17900 (active)"}, {"compound": "CC(=O)Nc1ccc(SCC(=O)Nc2ccccc2Oc2ccccc2)cc1", "fluorescence intensity": 2020}, {"compound": "O=C(Cn1cc(/C=N/NC(=O)c2cccc(C(F)(F)F)c2)c2ccccc21)Nc1ccc(F)cc1", "fluorescence intensity": "23300 (active)"}, {"compound": "CCOC(=O)c1cnc(-n2nc(C)cc2C)nc1-n1nc(C)cc1C", "fluorescence intensity": "16800 (active)"}, {"compound": "Cc1ccc(Nc2cc(=O)n(C3CCCCC3)c(=O)[nH]2)cc1C", "fluorescence intensity": 3080}, {"compound": "Cc1ccc(S(=O)(=O)N2CCC(C)CC2)cc1C(=O)NCc1ccccn1", "fluorescence intensity": 5690}, {"compound": "Cc1ccc(-n2nc3cc(C)c(NC(=O)c4cccnc4)cc3n2)cc1", "fluorescence intensity": 3240}, {"compound": "OC[C@@H]1CN(Cc2ccncc2)C[C@H](n2cnc3c(N4CCN(c5ccccc5)CC4)ncnc32)O1", "fluorescence intensity": 3810}, {"compound": "CC1=NNC(=O)C1CC(=O)N/N=C/c1ccncc1", "note": "(centres undefined)", "fluorescence intensity": 4920}, {"compound": "CCCc1c(-c2ccccc2F)ncn1Cc1ccccc1OC", "fluorescence intensity": 6360}, {"compound": "COC(=O)c1ccc2nc(C3CCCCC3)c(Cc3cccc(F)c3)n2c1", "fluorescence intensity": 4850}, {"compound": "CCOC(=O)[C@]12CCCC=C1N(Cc1ccc3c(c1)OCO3)C(=O)[C@H](CC(=O)NCc1cccs1)C2", "fluorescence intensity": 4370}, {"compound": "C[C@H](NC(=O)C1CCN(S(=O)(=O)c2ccccc2)CC1)C(=O)NCc1ccccc1", "fluorescence intensity": 5500}, {"compound": "O=C(CSc1nc2ccccc2o1)N1c2ccccc2Sc2ccc(Cl)cc21", "fluorescence intensity": "22300 (active)"}, {"compound": "COC(=O)c1nc(NC(=O)c2ccc(F)cc2)n[nH]1", "fluorescence intensity": 3910}, {"compound": "CCCn1cc(SCC(N)=O)c2ccccc21", "fluorescence intensity": 6190}, {"compound": "O=C(CC[C@H]1O[C@@H](n2ccc(=O)[nH]c2=O)[C@H](O)[C@@H]1O)N[C@H](Cc1ccccc1)C(=O)NCCCN1CCCC1=O", "fluorescence intensity": 4310}, {"compound": "CN1CCN(c2ccncc2S(=O)(=O)N2CCCC2)CC1", "fluorescence intensity": 3800}, {"compound": "CCCNC(=O)c1cc(C2CCCCN2S(=O)(=O)c2ccc(C#N)cc2)on1", "note": "(centres undefined)", "fluorescence intensity": 3490}, {"compound": "O=C(COc1ccc(Cl)cc1Cl)N/N=C/c1ccccn1", "fluorescence intensity": 5790}, {"compound": "NC(=O)c1sc2nc3c(c(-c4ccccc4)c2c1N)CCC3", "fluorescence intensity": "24800 (active)"}, {"compound": "CC(=O)N(CC(O)CO)c1c(I)c(C(=O)NCC(O)CO)c(I)c(C(=O)NCC(O)CO)c1I", "note": "(centres undefined)", "fluorescence intensity": 5720}, {"compound": "Cc1cccc(OCCNC(=O)CSc2ccc(C(F)(F)F)cc2[N+](=O)[O-])c1", "fluorescence intensity": 2620}, {"compound": "CC(=O)c1ccc(N2C(=NC(=O)C(C)C)SC3CS(=O)(=O)CC32)cc1", "note": "(centres undefined)", "fluorescence intensity": 4490}, {"compound": "O=C1CCCC2=C1C(c1cccs1)CC(=O)N2c1ccc(F)cc1", "note": "(centres undefined)", "fluorescence intensity": 3220}, {"compound": "CCOC(=O)c1c(CN2CCOCC2)n(-c2ccccc2)c2ccc(O)cc12", "fluorescence intensity": "16500 (active)"}, {"compound": "O=C1OCCOC2CCCc3oc(-c4ccccc4)c1c32", "note": "(centres undefined)", "fluorescence intensity": 5740}, {"compound": "CCOc1ncccc1C(=O)OCC(=O)N1c2ccccc2CC1C", "note": "(centres undefined)", "fluorescence intensity": 3090}]}]}
